Assay results published in PubChem BioAssay (NCI).
Compounds without any hit were thinned out: in the full panel of roughly 83,000, 20% have a hit.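 Negative percent growth values reflect cell death: -40 means 40% of the cells present at the start died, and -100 means all died.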 Values without a mark were called inactive. Activity calls are given as the source filed them. The calls were made as follows: active = growth percent below 10; inactive = the rest.

Tests used:
Assay in all cases: NCI-60 one-dose screen, 48 h (100 = growth as untreated, 0 = no growth, -100 = all killed)
[1] = test system: SK-MEL-2 melanoma; conditions: 10 µM unless noted
[2] = test system: EKVX NSCLC; conditions: 10 µM unless noted
[3] = test system: SN12C renal; conditions: 10 µM unless noted
[4] = test system: UO-31 renal; conditions: 10 µM unless noted
[5] = test system: TK-10 renal; conditions: 10 µM unless noted
[6] = test system: ACHN renal; conditions: 10 µM unless noted
[7] = test system: CAKI-1 renal; conditions: 10 µM
[8] = test system: A498 renal; conditions: 10 µM unless noted
[9] = test system: CCRF-CEM leukemia; conditions: 10 µM unless noted
[10] = test system: MOLT-4 leukemia; conditions: 10 µM unless noted
[11] = test system: SR leukemia; conditions: 10 µM unless noted
[12] = test system: RPMI-8226 leukemia; conditions: 10 µM unless noted
[13] = test system: OVCAR-8 ovarian; conditions: 10 µM unless noted
[14] = test system: OVCAR-5 ovarian; conditions: 10 µM unless noted
[15] = test system: OVCAR-4 ovarian; conditions: 10 µM unless noted
[16] = test system: SK-OV-3 ovarian; conditions: 10 µM unless noted
[17] = test system: IGROV1 ovarian; conditions: 10 µM unless noted
[18] = test system: HS 578T breast; conditions: 10 µM unless noted
[19] = test system: NCI/ADR-RES ovarian; conditions: 10 µM unless noted

Row | SMILES | growth [1] | growth [2] | growth [3] | growth [4] | growth [5] | growth [6] | growth [7] | growth [8] | growth [9] | growth [10] | growth [11] | growth [12] | growth [13] | growth [14] | growth [15] | growth [16] | growth [17] | growth [18] | growth [19]
1 | COc1ccc(-c2ccc3c4c(cccc24)C(=O)N(N2C(=O)c4cccc5cccc(c45)C2=O)C3=O)cc1 | 111% | 89.4% | 105% | 68.6% | 134% | 96.3% | 75.2% | 100% | 96.8% | 101% | 95.3% | 29.4% | 100% | 101% | 97.5% | 100% | 92.4% | 101% | 98.2%
2 | O=C1c2c(c3c4cccnc4[nH]c3c3ccc4ccccc4c23)C(=O)N1CCN1CCNCC1 | 113% | 92.4% | 76.7% | 58% | 136% | 37% | 52.2% | 70.2% | 27.2% | 8.49% (active) | -6.6% (active) | 74.3% | 50.8% | 113% | 105% | 101% | 51.7% | 107% | 81.4%
3 | COc1ccc(C(=O)n2cc(C=O)c3ccccc32)cc1 | 104% | 97.6% | 94.7% | 70.9% | 123% | 92.4% | 85% | 122% | 103% | 101% | 65.5% | 98.2% | 96.4% | 102% | 111% | 133% | 93.4% | 101% | 94.7%
4 | COc1ccc(Cn2cc3c(c2-c2ccccc2)CCCc2cnoc2-3)cc1[N+](=O)[O-] | 60.4% | 78.9% | 82.2% | 55.5% | 109% | 87.1% | 50.5% | 66.8% | 52.6% | 47% | 32.6% | 59% | 80.2% | 93.4% | 68.8% | 74.8% | 64% | 64.3% | 42.5%
5 | O=C1[C@H]2Cc3c([nH]c4ccccc34)[C@H](c3ccc(Cl)cc3)N2C(=O)CN1C1CCN(Cc2c(Cl)cccc2Cl)CC1 | 106% | 74.5% | 59.9% | 48.4% | 101% | 72.9% | 41.9% | 101% | 53.4% | 44% | 22.2% | 50.3% | 84.5% | 89.2% | 69.9% | 98.5% | 39% | 75.6% | 77.6%
6 | CCC(CC)N1C(=O)/C(=c2\sc3n(c2=O)C2C(NN=3)N(CC)C(=O)N2CC)c2ccccc21 (centres undefined) | 59.4% | 48.1% | 18.2% | 39.8% | 86.5% | 32% | 39.9% | -17% (active) | 15.8% | 10% | 5.6% (active) | 8.29% (active) | 34.8% | 29.8% | 38.4% | 42.6% | 23% | 25.6% | 11%
7 | Cn1c(SC(C(=O)Nc2ccc(F)cc2)c2ccccc2)nc2ccccc2c1=O (centres undefined) | 104% | 100% | 99.1% | 88.1% | 99.1% | 109% | 99.3% | 98.8% | 102% | 101% | 96.9% | 98.4% | 99.7% | 111% | 102% | 109% | 102% | 98.8% | 109%
8 | CCNC(=NCCCN(C)C)N/C(N)=N/c1nc2ccccc2s1 | 92.9% | 90.9% | 82% | 64.3% | 100% | 95.3% | 65.1% | 111% | 82.3% | 94.8% | 55.1% | 96.9% | 90.9% | 95.6% | 107% | 89.9% | 91.1% | 92% | 96.8%
9 | Clc1ccc(-c2csc(N/N=C/c3nc4ccccc4n3C3CC3)n2)cc1 | 106% | 92.2% | 104% | 84.3% | 85.6% | 104% | 89.7% | 108% | 93.7% | 98.2% | 96.6% | 100% | 99% | 99.7% | 101% | 108% | 111% | 106% | 102%
10 | NS(=O)(=O)c1ccc(Nc2nc(N/N=C/c3ccc(C(F)(F)F)cc3)nc(Nc3ccccc3)n2)cc1 | 28.7% | 53.7% | 42.9% | 60.3% | 64.3% | 39.6% | 33.7% | 39.6% | 12% | 9.74% (active) | 7.13% (active) | -5.16% (active) | 33% | 67.5% | 40.9% | 55.5% | 31.2% | 8.82% (active) | 87.4%
11 | C#C[C@]1(O)CC[C@H]2[C@@H]3CC=C4c5sc(Nc6ccc(OC)nc6)nc5CC[C@]4(C)[C@H]3CC[C@@]21C | 68% | 48.7% | 70.5% | 32.6% | 124% | 33.4% | 23.8% | 25.9% | 8.55% (active) | 3.4% (active) | 7.7% (active) | -21.7% (active) | 27.7% | 83.9% | 76.1% | 44.4% | 29.7% | 3.53% (active) | 59%
12 | C/C=C/C=C1\C[C@H]2CO[C@H](O2)C1=O | 100% | 103% | 100% | 88.2% | 108% | 103% | 98% | 103% | 78.9% | 90.4% | 53.1% | 95.4% | 99.7% | 103% | 101% | 103% | 97.7% | 107% | 98.1%
13 | COc1cc(/C=N/Nc2ccnc3cc(Cl)ccc23)cc(OC)c1O | 119% | -71.8% (active) | -64.7% (active) | -96.4% (active) | -69.6% (active) | -98.2% (active) | -93% (active) | 99.5% | 9.72% (active) | -13% (active) | -23.9% (active) | -9.43% (active) | -56% (active) | -5% (active) | -50.2% (active) | 109% | -83.8% (active) | -38.8% (active) | 2.57% (active)
14 | C#CCOc1ccc(/C=N/Nc2nc(-c3cc(Cl)ccc3Cl)cs2)cc1 | 113% | 73.6% | 88.7% | 68.5% | 148% | 97.8% | 77.1% | 83.6% | 94.7% | 86.3% | 87.8% | 76.8% | 93.5% | 99.5% | 52.8% | 97.9% | 64.4% | 98.3% | 95%
15 | C#CCOc1ccc(/C=N/Nc2nc(-c3cc4cc(Br)cc(Br)c4oc3=O)cs2)cc1 | 109% | 92.2% | 92.1% | 88.5% | 142% | 98.8% | 88.1% | 85.4% | 94.4% | 62.8% | 71% | 97.1% | 100% | 102% | 83.1% | 104% | 98.9% | 91.3% | 94.9%
16 | COc1cc(NC2=C(Cl)C(=O)c3nc(C)ccc3C2=O)cc(OC)c1 | 5.03% (active) | 74.7% | -63.3% (active) | -94.6% (active) | -50.1% (active) | -99.6% (active) | -96.5% (active) | 71.1% | 2.72% (active) | 8.29% (active) | -3.19% (active) | -39.7% (active) | -0.815% (active) | 22% | -93.3% (active) | 93.8% | -23.1% (active) | -32.8% (active) | -1.26% (active)
